Screening data: PubChem, National Center for Advancing Translational Sciences (NCATS)
A selection: hits, their analogues and other compounds. The true share with any hit is near 2.6%.
Luciferase inh – blocks Photinus pyralis firefly luciferase activity | purified firefly luciferase, luminescence, 8 min | Potency, µM (highest dose often 57.1 µM), most hits filed as inhibitors | actives 2.2% (n = 72,000) | AID 411; also: nearly all actives have a fitted effect of over 40% in size
Target sequence (P08659 whole entry, looked up): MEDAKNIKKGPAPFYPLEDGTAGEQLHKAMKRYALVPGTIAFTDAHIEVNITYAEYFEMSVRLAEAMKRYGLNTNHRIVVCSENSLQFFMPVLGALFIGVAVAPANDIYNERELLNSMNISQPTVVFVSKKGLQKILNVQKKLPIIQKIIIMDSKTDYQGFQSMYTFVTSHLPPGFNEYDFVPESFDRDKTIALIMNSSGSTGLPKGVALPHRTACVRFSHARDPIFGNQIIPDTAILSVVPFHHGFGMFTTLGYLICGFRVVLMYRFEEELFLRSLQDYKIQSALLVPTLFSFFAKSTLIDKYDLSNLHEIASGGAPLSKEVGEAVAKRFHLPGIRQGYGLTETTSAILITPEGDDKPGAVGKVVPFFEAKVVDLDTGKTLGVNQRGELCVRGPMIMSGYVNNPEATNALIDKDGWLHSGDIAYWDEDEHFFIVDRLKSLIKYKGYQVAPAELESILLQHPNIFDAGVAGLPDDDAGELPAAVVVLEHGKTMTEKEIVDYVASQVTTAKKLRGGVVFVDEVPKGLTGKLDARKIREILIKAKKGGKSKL
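Compounds were tested as concentration series (qHTS) against purified P. pyralis luciferase with luciferin and 10 uM ATP in 50 mM imidazole pH 7.2, 50 mM KCl, 7 mM MgCl2, 0.01% Tween 20, 0.05% BSA. Luminescence was read after 8 min at ambient temperature.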
PK Bst – modulators of Bacillus stearothermophilus pyruvate kinase; purified pyruvate kinase, luminescence ATP production; ribose 5-phosphate activator present at AC10; Potency, µM; actives 1.2% (n = 51,000); in the data active = potency below about 11 µM; inconclusive = mostly about 12 µM to 25 µM;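 the screen sought inhibitors and activators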
HBB splice mod – modulators of hemoglobin beta chain splicing. HBB splicing reporter cell assay, activation; EGFP reporter with mutant IVS2-654 intron; response scale: normalised to 500 nM splice-correcting PNA. Potency, µM (highest dose often 46.1 µM), most hits filed as activators. actives 0.06% (n = 65,000). AID 925
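HeLa cells stably expressing EGFP interrupted by mutant beta-globin intron 2 (IVS2-654), 500/well in 2% FCS. Treated with compound for 2 days at 37C. Splicing correction scored as total well GFP intensity (488 nm excitation, 500-520 nm emission); 500 nM antisense PNA served as control.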
GFP derepression – epigenetic GFP locus derepression in mouse cells. mouse C127i GFP locus derepression, cytometry, 30 h. AID 597. actives 0.09% (n = 68,000). Potency, µM (titrated, usually from 46.1 µM)
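Murine C127i mammary cells carrying a silenced, stably integrated CMV-driven GFP reporter were treated with compound for 30 hours at 37 C. After PBS washes, GFP-positive cells were counted by laser-scanning microplate cytometry.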
Each line names hits and unclear results; the compound was inactive in the other large screens. Unless noted, calls follow the shape of the dose curve; as a rule, active = well fitted curve in the direction sought with a large enough effect; inconclusive = small, poorly fitted or top-dose-only effect, or another doubt; inactive = no such curve, though single readings can be large; an effect the other way counts as inactive or inconclusive.

O=C(CN1C(=O)CCC1=O)Nc1nc(-c2ccccn2)cs1	none (no result: PK Bst, GFP derepression)
Cc1cc2c(nc1C)CCCN2C[C@@H](O)CN1CCN(C)CC1	none (no result: PK Bst, GFP derepression)
Cc1ccc(N2C(=O)c3n[nH]c(C)c3C2c2ccco2)cc1 (stereo unspecified)	Luciferase inh 16µM (no result: PK Bst)
O=C(Nc1nc2c(s1)CCCC2)c1ccc2ncsc2c1	Luciferase inh 3.16µM (no result: PK Bst, GFP derepression)
O=C(COC(=O)c1cccc(NC(=O)c2ccco2)c1)c1ccc(Br)cc1	Luciferase inh 2.51µM (no result: PK Bst)
CC1C(=O)C(C)C(c2ccco2)NC1c1ccco1 (stereo unspecified)	none
CCOC(=O)C1=C(C)NC(C)=C(C(=O)OC)[C@@H]1c1cccc(Cl)c1Cl	none (no result: PK Bst)
CN(C)c1ncnc2ccc(-c3cccc(NS(C)(=O)=O)c3)cc12	none (no result: PK Bst)
O=C(CS(=O)(=O)Cc1ccccc1)Nc1nc2c(s1)CCCC2	none
O=C(Nc1ncc(Cc2ccccc2)s1)C1CCCO1 (stereo unspecified)	Luciferase inh 10µM (no result: PK Bst, GFP derepression)
COc1ccccc1NC(=O)CSc1nnc(-c2ccco2)n1Cc1ccco1	Luciferase inh 25.1µM (no result: PK Bst)
CCOC(=O)c1cnc(-n2nc(C)cc2C)nc1N(C)C	Luciferase inh 12.6µM, PK Bst 11.1
Cc1ccc(P(=Nc2ccccc2)(N2CCOCC2)N2CCOCC2)o1	none
COc1ccc(-c2csc(NCc3ccco3)n2)cc1	Luciferase inh 5.01µM, PK Bst 4.65 (no result: HBB splice mod)
Cc1cc2c(cc(C(=O)OCC(=O)NCc3cccs3)n2C(C)C)o1	none
CCOC(=O)c1c(C)nc2c3ccccc3ccn12	Luciferase inh 10µM, PK Bst 6.9
CSc1nnc2n(C3CCCCC3)c(=O)c3c4c(sc3n12)CCCC4	none (no result: HBB splice mod)
CO[C@H]1[C@H](O[C@H]2O[C@@H](C)[C@@H](O[C@@H]3C[C@](C)(O)[C@H](O)[C@H](C)O3)[C@@H](N(C)C)[C@@H]2O)[C@@H](CC=O)C[C@@H](C)[C@@H](O[C@H]2CC[C@H](N(C)C)[C@H](C)O2)/C=C\C=C/C[C@@H](C)OC(=O)C[C@H]1O	none (no result: PK Bst)
COc1ccccc1C[C@@H](Cc1nc2ccccc2[nH]1)c1nc2ccccc2[nH]1	none (no result: PK Bst, HBB splice mod)
CSc1nnc2n(-c3ccccc3)c(=O)c3c4c(sc3n12)CCC4	PK Bst 2.8
Cc1noc(C)c1-c1ccc2ncnc(N(C)C)c2c1	none (no result: PK Bst)
c1ccc2c(N3CCCC3)nc(-c3ccncc3)nc2c1	none
NC(=O)c1ccccc1N/C=C/C(=O)c1ccco1	Luciferase inh 10µM, PK Bst inconclusive
C=CCOc1cccc(C2/C(=C(/O)c3ccccc3)C(=O)C(=O)N2CCCN2CCOCC2)c1 (stereo unspecified)	none
Cc1cccnc1Nc1nc(-c2ccc(O)cc2O)cs1	Luciferase inh 16µM, PK Bst 1.7
COC(=O)N1CCC[C@@]2(CCN(Cc3nccs3)C2)C1	none (no result: PK Bst)
C#CCCCO/N=C1/C[C@@H](O)[C@@H](O)[C@@H]2[C@@H]3C(=O)N(C4CCCCC4)C(=O)[C@H]3CC[C@H]12	none (no result: PK Bst, GFP derepression)
CN(C)S(=O)(=O)c1ccc2nc(NC(=O)c3cccnc3)sc2c1	Luciferase inh 12.6µM
COc1ccccc1CNc1cc(-c2ccccc2C(F)(F)F)ncn1	none (no result: PK Bst)
COc1cc(C(=O)N2CCN(C(=O)COc3ccc4ccccc4c3)CC2)cc(OC)c1OC	Luciferase inh 7.94µM (no result: PK Bst)
CC(=O)CC1OC(=O)C(Br)=C1NCc1ccccc1 (stereo unspecified)	GFP derepression 12.6µM
COc1ccc2cc3cc(C(=O)NCCN4CCN(Cc5ccccc5)CC4)oc3nc2c1	PK Bst inconclusive
Clc1cccc(-c2nnc(-c3ccccc3)o2)c1	Luciferase inh 5.01µM (no result: PK Bst)
Cc1ccnc(Nc2nc(-c3c(C)nc4sccn34)cs2)c1	Luciferase inh 15.8µM, PK Bst 10.8 (no result: HBB splice mod)
COc1ccc(-c2nc(C#N)c(N3CCCCCC3)o2)cc1OC	none
CCN(CC)C(=O)Oc1ccc2c(=O)c(-c3ccccc3)coc2c1	Luciferase inh 15.8µM (no result: PK Bst)
CC(=O)OC[C@H]1O[C@@H](ON=C(C)C)[C@H](OC(C)=O)[C@@H](OC(C)=O)[C@H]1OC(C)=O	none (no result: PK Bst, GFP derepression)
O=C(Nc1ccc(Nc2ccccc2)cc1)c1ccco1	Luciferase inh 12.6µM
CC(C)(C)C(=O)COC(=O)c1cccc(NC(=O)c2ccco2)c1	none
CC1CC(C)(C)Nc2ccc(OC(=O)c3ccco3)cc21 (stereo unspecified)	Luciferase inh 12.6µM, GFP derepression inconclusive (no result: PK Bst)
COc1cccc(Nc2ncc3nc(C)c(=O)n(C)c3n2)c1	none (no result: PK Bst)
O=C(O)CCNCC(=O)O	none (no result: PK Bst)
COc1ccc2c(c1OC)C(=O)N1c3ccccc3SC21 (stereo unspecified)	Luciferase inh 5µM (no result: HBB splice mod)
FC(F)(F)c1nc2nc(Cl)c(Cl)nc2n1CCCN1CCOCC1	none (no result: PK Bst)
Cc1cccc(NC(=O)Nc2ccc(C#N)cc2)n1	none (no result: PK Bst)
COCCCn1c(SCC(=O)NC2CCCC2)nnc1-c1ccco1	none (no result: HBB splice mod)
COc1ccc2cc3cc(C(=O)NCCN4CCc5ccccc5C4)oc3nc2c1	PK Bst 0.764
O=C(Nc1ccc(OC(=O)c2cccs2)cc1)c1ccco1	Luciferase inh 25.1µM (no result: HBB splice mod)
CC1=CC(=C2C(=O)c3ccccc3C2=O)C=C(C)O1	none
C/C(=N\[N+](C)(C)C)c1ccc(C)c(C)c1	none (no result: PK Bst)
COc1cccc(C(=O)Nc2ccc(NC(=O)C(C)C)nc2)c1	none (no result: HBB splice mod)
COc1ccc2c(c1OC)C(=O)N1c3ccccc3COC21 (stereo unspecified)	Luciferase inh 10µM, PK Bst inconclusive
O=C(Nc1ccc(C(=O)Oc2ccccc2)c(O)c1)c1ccco1	Luciferase inh 25.1µM
CCOC(=O)c1c(C)nc(-c2ccccc2)nc1NC(C)=O	none (no result: PK Bst)
O=C(Nc1nc2ccc(S(=O)(=O)N3CCCCC3)cc2s1)c1ccncc1	none
COC(=O)NC(CC(C)=O)c1ccc(Cl)cc1 (stereo unspecified)	none (no result: Luciferase inh, PK Bst, GFP derepression)
Cn1c(=O)n2n(c1=O)[C@H]1[C@H](O)[C@H]3O[C@@H]3/C(=N/OC[C@@H](O)COCc3ccco3)[C@@H]1CC2	none (no result: PK Bst, GFP derepression)
CCOC(=O)CSc1nnc2n(Cc3ccccc3)c(=O)c3c4c(sc3n12)CCC4	PK Bst 5.06 (no result: HBB splice mod)
O=C(O)Cn1c(-c2ccccc2)nc2ccccc21	none
Cc1ccc(-c2cc(C(=O)NCC3CCCO3)no2)cc1 (stereo unspecified)	Luciferase inh 12.6µM
COc1ccc(OC)c(CCNC(=O)Cn2sc3nc(C)cc(C)c3c2=O)c1	Luciferase inh 10µM (no result: PK Bst)
COc1ccc(O)c(C(=O)CC(=O)c2ccc(F)cc2)c1	Luciferase inh 25.1µM (no result: PK Bst)
CS(=O)(=O)Nc1cccc(-c2ccc3ncnc(N4CCNCC4)c3c2)c1	none (no result: PK Bst)
CCOC(=O)Cn1nc(-c2ccc(Cl)cc2)cc1N	PK Bst 5.8 (no result: HBB splice mod)
Cc1cccc(Nc2nnc(SCc3cn4ccsc4n3)s2)c1	Luciferase inh 31.6µM
Cc1ccccc1-c1nnc(-c2ccc(Br)cc2)o1	PK Bst 4.4 (no result: HBB splice mod)
IC(I)I	none (no result: Luciferase inh, PK Bst, GFP derepression)
O=C(Nc1cccc(NC(=O)c2cccs2)c1)c1ccco1	none
O=C(CN1C(=O)CCC1=O)Nc1nc(-c2nc3ccccc3s2)cs1	Luciferase inh 12.6µM (no result: PK Bst, GFP derepression)
Cc1cccc(-c2nnc(-c3ccc(N)cc3)o2)c1	Luciferase inh 12.6µM, PK Bst 8.96
CCOC(=O)c1ccc2nc(NC(=O)C(C)C)sc2c1	none (no result: PK Bst, GFP derepression)
c1ccc(COc2ccc(OCCOCCn3cncn3)cc2)cc1	Luciferase inh 16µM (no result: PK Bst)
C=CCOc1nc(-c2ccncc2)nc2ccccc12	PK Bst 8.29 (no result: HBB splice mod)
CCOC(=O)c1c(C)nc(-c2ccccc2)nc1N	Luciferase inh 25.1µM
O=C(Oc1ccc2ccccc2c1)c1ccco1	none (no result: PK Bst)
Cc1cc(O)ccc1Nc1nc(-c2sc(N)nc2C)cs1	none
